Records with an inconclusive call do not appear. The source made the active and inactive calls. Unless noted, cut-off not given; nearly all actives show AC50 up to about 26 µM.

This is an account of results in PubChem BioAssay.

The nature of assay [1]: growth inhibition of DIPG glioma cells, dose response, cell-based, SU-DIPG-XVII, MIPE5.0, CellTiter-Glo, qHTS (AID 1347060).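 On AC50: cells exposed to compound for 48 hours before viability readout.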 Conditions: SU-DIPG-XVII viability, CellTiter-Glo ATP luminescence. (In general: ATP-based viability assays read luminescence as a measure of living cells.)
Assay [2] in a line: growth inhibition of DIPG glioma cells, dose response, cell-based, SU-DIPG-XIII, MIPE4.0, CellTiter-Glo, qHTS (AID 1347061; cut-off not given, nearly all actives have AC50 up to about 37 µM;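 further: cells exposed to compound for 48 hours before readout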). Conditions: SU-DIPG-XIII viability, CellTiter-Glo ATP luminescence.
A short description of assay [3]: growth inhibition of DIPG glioma cells, dose response, cell-based, JHH-DIPG-1, MIPE4.0, CellTiter-Glo, qHTS (AID 1347062; cut-off not given, nearly all actives have AC50 up to about 27 µM;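 on AC50: cells exposed to compound for two days before readout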). Particulars: JHH-DIPG-1 viability, CellTiter-Glo ATP luminescence.
Assay [4] can be described thus: growth inhibition of DIPG glioma cells, dose response, cell-based, SU-DIPG-IV, MIPE4.0, CellTiter-Glo, qHTS (AID 1347063; cut-off not given, nearly all actives have AC50 up to about 30 µM;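 further: compound exposure lasted 48 hours before the viability readout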). Conditions: SU-DIPG-IV viability, CellTiter-Glo ATP luminescence.
A short description of assay [5]: growth inhibition of DIPG glioma cells, dose response, cell-based, SU-DIPG-XIII, MIPE5.0, CellTiter-Glo, qHTS (AID 1347064; cut-off not given, nearly all actives have AC50 up to about 23 µM;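 on AC50: cells exposed to compound for 48 hours before the viability read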). Particulars: SU-DIPG-XIII viability, CellTiter-Glo ATP luminescence.
Assay [6] can be described thus: viability loss in pontine glioma line – cell-based, SU-DIPG-XXV, MIPE5.0, CellTiter-Glo, qHTS, dose response (AID 1347065).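 Further: cells exposed to compound for 48 hours before ATP readout.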 Particulars: CellTiter-Glo ATP luminescence.
Assay [7] is described as follows: SU-DIPG-VI glioma cell viability, MIPE4.0 library, CellTiter-Glo luminescence, qHTS (AID 1347066; cut-off not given, nearly all actives have AC50 up to about 30 µM;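 further: cells exposed to compound for 48 hours before readout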). Particulars: CellTiter-Glo ATP luminescence.
Assay [8] is described as follows: SU-DIPG-XXV glioma cell viability, MIPE5.0 library, qHTS (AID 1347068; cut-off not given, nearly all actives have IC50 up to about 30 µM;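 further: cells exposed to compound for 48 hours before viability readout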). In general terms: qHTS replaces the single test concentration by a dilution series.
The nature of assay [9]: JHH-DIPG-1 glioma cell viability, MIPE5.0 library, CellTiter-Glo luminescence, qHTS (AID 1347067).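 Further: cells exposed to compound for 48 hours before readout.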 Particulars: JHH-DIPG-1 glioma viability, CellTiter-Glo ATP luminescence.
Assay [10] in a line: sensitizers of A549 cells to miR-34 induction, primary screen, imaging, A549 dox-inducible miR-34, nuclei and caspase counts (AID 1347080;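 active means compounds whose cell count with miR-34 switched on is under 0.7 times the count with it off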). Particulars: A549 miR-34 inducible, Hoechst nuclei count, 48 h.
Assay [11] is described as follows: survival rescue of mitochondrial mutant cells in low glucose, primary screen, MELAS cybrids, Rieske KO mouse fibroblasts, CellTiter-Glo (AID 1508586;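 active means mean z-score across replicates of 1.96 or higher in either the MELAS or the Rieske mutant cell line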;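 further: z relative to plate mean and SD of compound and empty wells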).
Where [12] appears, read: stronger effect = lower value, cell number ratio, induced over uninduced.
Setting [13] is: measured here: relative caspase fold change +Dox/-Dox.
[14] abbreviates: measured here: total cells with miR-34 induction, stronger effect = lower value.
Setting [15] is: measured here: total cells without miR-34 induction.
Where [16] appears, read: MELAS cybrid survival, CellTiter-Glo 48 h, stronger effect = higher value.
The mark [17] stands for this setting: Rieske KO mouse fibroblast survival, CellTiter-Glo 72 h.

For the compound `CC(C)(O)c1cc2nc(-c3cnc(N)nc3)nc(N3CCOCC3)c2s1`, the half-maximal activity concentration (AC50) (as a rule, the midpoint of the concentration-response curve, whichever way the signal moves) in assay [1] was 1180 nM (active); in [2] it was 590 nM (active); in assay [3], 833 nM (active); in assay [4], 52.6 nM (active); in assay [5], 1050 nM (active); in assay [6], 417 nM (active). Moreover, in assay [7], the concentration at half-maximal activity (AC50) is 148 nM (active). For the same compound, in assay [8], the IC50 (usually the concentration that gives 50% inhibition) is 1180 nM (active).
`CC1(C)CC(=O)c2c(C(F)(F)F)nn(-c3ccc(C(N)=O)c(NC4CCC(OC(=O)CN)CC4)c3)c2C1` (stereo unspecified): the half-maximal activity concentration (AC50) in [1] is 186 nM (active); in [2], 662 nM (active); in assay [3] it was 148 nM (active); in assay [4] it was 418 nM (active); in assay [5], 417 nM (active); in assay [6], 235 nM (active). For the same compound, the half-maximal activity concentration (AC50) in assay [9] was 166 nM (active). The IC50 in assay [8] was 263 nM (active). Besides, the fold change was 1.04 (inactive) in assay [10] (setting [12]) and 0.875 in assay [10] (setting [13]). In addition, the figures for the cell count in [10] (setting [14]) and in [10] (setting [15]) were 2840 and 2740, respectively. Also, the z-score was 2.47 (active) in assay [11] (setting [16]) and -1.59 in assay [11] (setting [17]).
On to `COC(=O)N1CCN(Cc2cccc(NC(=O)Nc3ccc(C)nc3)c2F)CC1`, for which the call in assay [1], in [2], in [3], in assay [4], in assay [5] and in assay [6] was inactive. Also, the outcome in assay [7] and in assay [9] was inactive. Besides, the fold change was 0.947 (inactive) in [10] (setting [12]) and 1.41 in assay [10] (setting [13]). The cell count was 9170 in assay [10] (setting [14]) and 9680 in [10] (setting [15]). The z-score in assay [11] (setting [16]) is -0.446 (inactive); in assay [11] (setting [17]), 0.371.
